Screening results (PubChem BioAssay)
A selection: hits, their analogues and other compounds. The true share with any hit is near 3.8%.
A549 viability: A549 cytotoxicity, counter-screen for Nrf2 inhibitors; A549 ARE-Fluc cells, CellTiter-Fluor viability, 18-24 h; Potency, µM (doses to about 46 µM), for inactives: at the highest dose activity change, negative = cytotoxicity, usual class: inhibitors; actives 0.16% (n = 390,000); AID 504648; note: % is set by controls: 0 for no effect and ±100 for the full control effect
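A549 ARE-Fluc cells in 5% FBS OPTI-MEM, 5000 cells/well, rested 2 h then exposed to compounds in concentration-response for 18-24 h at 37 °C. Viability by CellTiter-Fluor fluorescence (Ex 405/Em 525) after 30 min; luciferase luminescence (BugLite, 15 min, RT) read afterwards.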
HepG2 tox-1: counter-screen for TGF-b inhibitors: cytotoxicity in HepG2 cells. AID 588856. HepG2 CAGA-GFP viability, ATP luminescence, 18 h. actives 0.76% (n = 410,000). Potency, µM (titrated, usually from 46.1 µM), for the others: at the top dose activity change, negative = cytotoxicity, usual class: cytotoxic
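CellTiter-Glo luminescence gave cytotoxicity after 18 hours at 37 degrees C. The cells were HepG2 CAGA-GFP in 1% FBS DMEM, stimulated with 500 pg/mL TGF-beta after compound addition. %Activity was normalised to no-cell wells (complete cell-killing) and DMSO (no toxicity), and curves were fitted and classified.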
TGFb inhibitor: inhibitors of TGF-b signaling; actives 1.2% (n = 410,000); HepG2 CAGA-GFP TGF-b/SMAD3 reporter, GFP fluorescence, 18 h; TGF-beta stimulated, 500 pg/mL final; Potency, µM (series often up to 46.1 µM), without a hit: top-dose activity, negative = inhibition, actives largely listed as inhibitors; note: % is set by controls: 0 for no effect and ±100 for the full control effect; nearly all actives have a fitted effect of over 65% in size
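HEPG2 CAGA-GFP, 1000 cells/well; 2 h settle, 37 C; cpd via pin tool; TGF-b 500 pg/mL final; 18 h, 37 C; GFP imaging ex488/em500-530; %Activity normalised to -TGF-b and +DMSO controls; CRC fit, curve class.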
ATXN2 expr inh: reduces ATXN2 reporter expression in HEK-293 cells; Potency, µM (series often up to 57 µM), inactives show at the highest dose activity change, negative = inhibition, hits mostly inhibitors; HEK-293 ATXN2-luciferase reporter, luminescence, 24 h; actives 0.72% (n = 360,000); AID 1745845; note: % is set by controls: 0 for no effect and ±100 for the full control effect; nearly all actives have a fitted effect of over 55% in size
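ATXN2-luciferase reporter cells (luciferase flanked by upstream and downstream ATXN2 gene portions) were treated 24 h at 37 °C with compounds at up to 57 uM. SteadyGlo luminescence gave expression; GF-AFC fluorescence gave viability.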
ATXN viability: viability counter-screen for ATXN expression inhibitors; S2 cells (HEK-293 line with an ATXN2-luciferase reporter) viability, CellTiter-Fluor protease fluorescence, 24 h; Potency, µM (series often up to 56.7 µM), most hits filed as cytotoxic; actives 0.49% (n = 400,000); note: nearly all actives have a fitted effect of over 40% in size
Nrf2 block: inhibitors of Nrf2 signaling | A549 ARE-Fluc reporter, luciferase luminescence, 18-24 h | Potency, µM (series often up to 46 µM), for inactives: at the highest dose activity change, negative = inhibition, most hits filed as inhibitors | actives 2.1% (n = 360,000) | AID 504444; note: % is set by controls: 0 for no effect and ±100 for the full control effect; nearly all actives have a fitted effect of over 60% in size
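A549 ARE_Fluc cells (5000/well, 5% FBS OPTI-MEM) pre-incubated 2 h, then treated with compounds 18-24 h at 37C/5% CO2 in concentration-response. CellTiter-Fluor viability read first; BugLite luciferase luminescence after 15 min at room temperature gives Nrf2 activity.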
TGFb CAGA inh: TGF-b pathway inhibition, cherry-pick retest | Potency, µM (series often up to 46.1 µM), without a hit: at the highest dose activity, negative = inhibition, hits mostly inhibitors | HepG2 CAGA-GFP TGF-b reporter, GFP fluorescence, 18 h; cells stimulated with TGF-beta, 500 pg/mL | actives 63% (n = 1,600) | shares compounds with TGFb inhibitor | AID 720534; note: % is set by controls: 0 for no effect and ±100 for the full control effect; nearly all actives have a fitted effect of over 65% in size
HepG2 tox-2: toxic to HepG2 cells in TGF-b counterscreen | AID 720535 | Potency, µM (doses to about 46.1 µM), for the others: top-dose activity, negative = cytotoxicity, hits mostly inhibitors | HepG2 CAGA-GFP viability, ATP luminescence, 18 h; cells stimulated with TGF-beta, 500 pg/mL | shares compounds with TGFb inhibitor | actives 27% (n = 1,600); note: % is set by controls: 0 for no effect and ±100 for the full control effect; nearly all actives have a fitted effect of over 70% in size
TGFb CCL64 inh: orthogonal confirmation of TGF-b inhibitors in CCL64 cells | shares compounds with TGFb inhibitor | CCL64 CAGA-GFP reporter, TGF-b stimulated, GFP fluorescence, 18 h | AID 720536 | actives 41% (n = 1,600) | Potency, µM (top dose mostly 46.1 µM), inactives show at the highest dose activity, negative = inhibition, most hits filed as inhibitors; note: nearly all actives have a fitted effect of over 65% in size
TGFb COP inh: TGF-b inhibition validated with COP promoter; shares compounds with TGFb inhibitor; HepG2 COP-GFP TGF-b reporter, GFP fluorescence, 18 h; cells stimulated by added recombinant TGF-beta; Potency, µM (titrated, usually from 46.1 µM), for inactives: at the highest dose activity, negative = inhibition, most hits filed as inhibitors; actives 3% (n = 1,600); AID 720537; note: nearly all actives have a fitted effect of over 70% in size
Active calls of the source: *; [ ] = another dose, or the depositor's remark. Calls come from the whole dose curve; as a rule, active = well fitted curve in the direction sought with a large enough effect; inconclusive = small, poorly fitted or top-dose-only effect, or another doubt; inactive = no such curve, though single readings can be large; an effect the other way counts as inactive or inconclusive. Potency is the fitted concentration of half-maximal effect.

`Oc1c(N=Nc2ccc(F)cc2)ccc2ccccc12` gave A549 viability -19%, HepG2 tox-1 -26%, TGFb inhibitor inconclusive, ATXN2 expr inh 67%, ATXN viability inconclusive and Nrf2 block inconclusive.
Screening COc1ccc(C(=O)c2cn(Cc3cccc(C)c3)c3cc4c(cc3c2=O)OCCO4)cc1OC returned A549 viability inconclusive, HepG2 tox-1 -22%, TGFb inhibitor inconclusive, ATXN2 expr inh -24%, ATXN viability inconclusive and Nrf2 block inconclusive.
CCC1Oc2ccccc2N(CC(=O)NCc2ccccc2)C1=O (stereo not given) was read as A549 viability 6%, HepG2 tox-1 7% and TGFb inhibitor -12%.
Screening COc1ccc(Nc2c3c(nc4ccccc24)CCC3)cc1Cl returned A549 viability -9%, HepG2 tox-1 -48%, TGFb inhibitor inconclusive, ATXN2 expr inh inconclusive and Nrf2 block -10%[9.27 µM].
`Cc1ccc(C2(c3ccc(C)cc3)CC2C(=O)Nc2ccc([N+](=O)[O-])cc2O)cc1` (stereo not given) gave A549 viability inconclusive, HepG2 tox-1 11µM*, TGFb inhibitor 4µM*, ATXN2 expr inh 16µM*, Nrf2 block inconclusive, TGFb CAGA inh 5.8µM*, HepG2 tox-2 8.2µM*, TGFb CCL64 inh 7.3µM* and TGFb COP inh inconclusive.
`COc1ccc(S(=O)(=O)N2CCCCCC2)cc1C(=O)OCC(=O)NC1CCS(=O)(=O)C1` (stereo not given) gave A549 viability 0%, HepG2 tox-1 -2%, TGFb inhibitor -15%, ATXN2 expr inh 10%, ATXN viability inactive and Nrf2 block 4%.
`CCOc1cc(CN2CCC(CO)(Cc3cccc(C(F)(F)F)c3)CC2)ccc1OC` gave A549 viability -16%, HepG2 tox-1 -85%, TGFb inhibitor inconclusive, ATXN2 expr inh -17%[2.22 µM], ATXN viability inconclusive and Nrf2 block -1%.
`N#CC1=C2SCC(O)(c3ccccc3)N2C(=O)CC1c1cccs1` (stereo not given) gave A549 viability -12%, HepG2 tox-1 -25%, TGFb inhibitor 1%, ATXN2 expr inh 34% and ATXN viability inactive.
`CCN(CC)S(=O)(=O)c1cccc(C(=O)N[C@H](C(=O)Nc2nc3ccc(F)cc3s2)C(C)C)c1` gave A549 viability inconclusive, HepG2 tox-1 -18%, TGFb inhibitor 7.9µM*, ATXN2 expr inh inconclusive, ATXN viability inactive, Nrf2 block inconclusive, TGFb CAGA inh 4.1µM*, HepG2 tox-2 inconclusive, TGFb CCL64 inh inconclusive and TGFb COP inh 9%.
COc1ccc(C)cc1S(=O)(=O)N1CCCC(C(=O)NC2CC2)C1 (stereo not given) was read as A549 viability -1%, HepG2 tox-1 -6%, TGFb inhibitor 2%, ATXN2 expr inh -1%, ATXN viability inconclusive and Nrf2 block 11%.
For OC(c1ccc(Cl)c(F)c1)c1ncc(-c2cccc(C(F)(F)F)c2)[nH]1 (stereo not given) the results were HepG2 tox-1 -92%, TGFb inhibitor inconclusive, ATXN2 expr inh inconclusive and ATXN viability inconclusive.
Screening C=C(C)COc1ccc(-c2[nH]ncc2-c2ccc(OC)cc2)c(O)c1 returned A549 viability 3%, HepG2 tox-1 -122%, TGFb inhibitor 8.9µM*, ATXN viability inconclusive, Nrf2 block 1%, TGFb CAGA inh inconclusive, HepG2 tox-2 inconclusive, TGFb CCL64 inh 23µM* and TGFb COP inh inconclusive.
Screening C[C@H](CO)N1C[C@H](C)[C@@H](CN(C)Cc2ccc(Oc3ccccc3)cc2)Oc2c(NC(=O)c3ccncc3)cccc2C1=O returned A549 viability -15%, HepG2 tox-1 0%, TGFb inhibitor 14µM*, ATXN2 expr inh 0%, ATXN viability inconclusive, Nrf2 block inconclusive, TGFb CAGA inh 23µM*, HepG2 tox-2 inconclusive, TGFb CCL64 inh inconclusive and TGFb COP inh 37%.
For O=S(=O)(Nc1cccc2ncccc12)c1cccs1 the results were A549 viability inconclusive, HepG2 tox-1 -41%, TGFb inhibitor 6.3µM*, ATXN2 expr inh 3.2µM*, ATXN viability inconclusive, Nrf2 block 21µM*, TGFb CAGA inh 15µM*, HepG2 tox-2 inconclusive, TGFb CCL64 inh 6.5µM* and TGFb COP inh 40%.
`C[C@@H](CN1CC(=O)NC(=O)C1)N1CC(=O)NC(=O)C1` gave ATXN2 expr inh inconclusive and ATXN viability inactive.
`O=S(=O)(O)c1ccc2c(N=Nc3ccc(S(=O)(=O)O)c4ccccc34)c(O)c(S(=O)(=O)O)cc2c1` gave HepG2 tox-1 1% and TGFb inhibitor -5%.
